# PubChem BioAssay (NCATS)
# Several values for one entry are separate records, joined by “and”; a condition that tells them apart may be missing. Equal values may be shown once. Inconclusive results are not listed. Entries that show only a call come without a potency. Activity calls are given as the source filed them. Unless noted, calls follow the shape of the dose curve; as a rule, active = well fitted curve in the direction sought with a large enough effect; inconclusive = small, poorly fitted or top-dose-only effect, or another doubt; inactive = no such curve, though single readings can be large; an effect the other way counts as inactive or inconclusive.
# Tests used:
# [1] = molecular target: Muscarinic acetylcholine receptor M1 (Rattus norvegicus) (UniProt P08482); assay: qHTS Assay for Antagonists of Acetylcholine Muscarinic M1 Receptor: Kinetic Measurement of Intracellular Calcium Response (AID 943); also: nearly all actives have a fitted effect of over 75% in size; also: potency is read from the fitted curve at half-maximal effect
# Method in brief: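 Antagonism measured as reduction of carbachol-evoked (EC80, 100 nM final) calcium flux in rat M1-CHO cells after 10 min compound exposure. Fluo-4 signal read kinetically; ratio of maximal to basal fluorescence.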
# [2] = molecular target: Muscarinic acetylcholine receptor M1 (Rattus norvegicus) (UniProt P08482); assay: qHTS Assay for Antagonists of Acetylcholine Muscarinic M1 Receptor: Measurement of IP-One Response (AID 944); also: nearly all actives have a fitted effect of over 75% in size; also: potency is read from the fitted curve at half-maximal effect
# Method in brief: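 IP1 accumulation measured via TR-FRET between d2-IP1 and Eu-cryptate anti-IP1 antibody after carbachol (200 nM, EC80) stimulation for 30 min; rat M1-transfected CHO cells received compound 10 min before agonist.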
# [3] = molecular target: Pyruvate kinase PKM (Homo sapiens) (UniProt P14618); assay: qHTS Assay for Activators of Human Muscle Pyruvate Kinase (AID 954; active = well fitted curve in the direction sought with a large enough effect, not every such curve was filed as active)
# Method in brief: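 A coupled luminescent readout tracked ATP made from ADP by purified PKM2. Final conditions included 0.1 nM enzyme, PEP and ADP at 0.5 and 0.1 mM, pH 7.2 imidazole buffer with BSA, and a one-hour room-temperature reaction.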
# [4] = Confirmation and Secondary Assay for Modulators of Hemoglobin Beta Chain Splicing at IVS2 654 locus (AID 910);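 also: HeLa cells stably carrying EGFP split by mutant beta-globin IVS2-654 intron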
# Method in brief: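 HeLa cells stably expressing EGFP interrupted by β-globin IVS2-654 intron, seeded overnight in Opti-MEM/2% FCS, then treated 2 days at 37 °C. Restored splicing read as total peak GFP intensity per well by laser scanning cytometry (488 nm excitation, 500–520 nm emission); 500 nM antisense PNA as control.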
# [5] = Confirmation and Secondary Assay for Modulators of Hemoglobin Beta Chain Splicing at IVS2 705 locus (AID 930);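 also: HeLa cells stably expressing the EGFP-705 splicing reporter; GFP fluorescence per well restored by corrected splicing of the IVS2-705 intron in EGFP; series mostly up to about 46 µM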
# Method in brief: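 Read-out: total peak GFP fluorescence per well (488 nm excitation, 500-520 nm emission) by laser-scanning cytometry. Cells: HeLa EGFP-705 splicing reporter, 2 days compound exposure in Optimem/2% FCS.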
# [6] = qHTS Assay for Identification of Small Molecule Agonists for Thrombopoietin (TPO) Signaling Pathway (AID 917)
# Method in brief: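 Luciferase reporter (Glycoprotein IIb promoter) in IL-3-deprived Ba/F3 cells carrying human TPO receptor; compounds co-added with 26 pM TPO, incubated 24 h, 37 C. Steadylite luminescence measured after 10 min.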
# [7] = molecular target: Cytochrome P450 2C9 (Homo sapiens) (UniProt P11712); assay: qHTS Assay for Inhibitors and Substrates of Cytochrome P450 2C9 (AID 883); also: nearly all actives have a fitted effect of over 60% in size; also: potency is read from the fitted curve at half-maximal effect
# Method in brief: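 Human CYP2C9 (10nM) with Luciferin-H at 100uM (its KM) in 25mM KPO4; compound preincubated 10 min at 37C, then NADPH regeneration for 60 min at 37C. Luciferin read by luminescence after detection reagent; normalized to 57uM sulphaphenazole as full inhibition.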
# [8] = molecular target: Cytochrome P450 3A4 (Homo sapiens) (UniProt P08684); assay: qHTS Assay for Inhibitors and Substrates of Cytochrome P450 3A4 (AID 884); also: nearly all actives have a fitted effect of over 50% in size; also: potency is read from the fitted curve at half-maximal effect
# Method in brief: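 Luminescent readout of luciferin produced by CYP3A4 (20 nM) dealkylation of Luciferin-PPXE, 25 uM (its KM). NADPH-driven reaction ran 60 min at RT after 10 min compound preincubation; data scaled to 57 uM ketoconazole as 100% inhibition.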
# [9] = qHTS Assay for Identification of Small Molecule Antagonists for Thrombopoietin (TPO) Signaling Pathway (AID 918); conditions: TPO-dependent cell signaling reporter, antagonist mode; also: potency is read from the fitted curve at half-maximal effect; nearly all actives have a fitted effect of over 60% in size
# Method in brief: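 Inhibition read as reduced luciferase luminescence after 24 h at 37 C in IL-3-deprived Ba/F3 cells carrying human TPO receptor and GPIIb-promoter reporter, stimulated with 26 pM TPO (final, its EC50) alongside compound.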
# [10] = molecular target: Rap guanine nucleotide exchange factor 3 (Homo sapiens) (UniProt O95398); assay: Confirmatory qHTS for antagonist of cAMP-regulated guanine nucleotide exchange factor 3 (EPAC1) (AID 1645880); also: nearly all actives have a fitted effect of over 55% in size
# Method in brief: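 Released BODIPY-GDP fluoresces less than Rap1-bound BODIPY-GDP; the signal is followed at 480/540 nm at 5-min intervals over 30 min, after 5 min at room temperature. Reactions contain 100 nM EPAC1, 250 nM RAP1B-BODIPY-GDP and 50 uM GDP; results are normalized to ATA and DMSO.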
# [11] = molecular target: Rap guanine nucleotide exchange factor 3 (Homo sapiens) (UniProt O95398); assay: Confirmatory qHTS for agonist of cAMP-regulated guanine nucleotide exchange factor 3 (EPAC1) (AID 1645881);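 also: EPAC1 catalysed release of BODIPY-GDP from Rap1B seen as fluorescence loss; nearly all actives have a fitted effect of over 75% in size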
# [12] = molecular target: Rap guanine nucleotide exchange factor 4 (Homo sapiens) (UniProt Q8WZA2); assay: Confirmatory qHTS for agonist of cAMP-regulated guanine nucleotide exchange factor 4 (EPAC2) (AID 1645884);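 also: nucleotide exchange releases bodipy-GDP from Rap1 and this lowers its fluorescence; nearly all actives have a fitted effect of over 65% in size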
# [13] = molecular target: Rap guanine nucleotide exchange factor 4 (Homo sapiens) (UniProt Q8WZA2); assay: Confirmatory qHTS for antagonist of cAMP-regulated guanine nucleotide exchange factor 4 (EPAC2) (AID 1645885); also: nearly all actives have a fitted effect of over 25% in size; also: potency is read from the fitted curve at half-maximal effect
# [14] = Primary qHTS for inhibitors of nuclear receptor binding SET domain protein 2 (NSD2) in an isogenic RCH-ACV NSD2 p.E1099K mutant (9B) (AID 1645876); also: nearly all actives have a fitted effect of over 70% in size; also: potency is read from the fitted curve at half-maximal effect
# [15] = Primary qHTS for inhibitors of nuclear receptor binding SET domain protein 2 (NSD2) in an RCH-ACV wild type WT cells (2C) (AID 1645877); also: nearly all actives have a fitted effect of over 70% in size; also: potency is read from the fitted curve at half-maximal effect
# [16] = molecular target: Glutathione peroxidase 1 (Homo sapiens) (UniProt P07203); assay: Primary qHTS Assay for Inhibitors of Recombinant Selenoprotein Glutathione Peroxidase 1 (GPX1) (AID 1845191); also: nearly all actives have a fitted effect of over 65% in size
# Method in brief: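 GR-coupled readout: NADPH consumption tracked by fluorescence, ex 340/em 450 nm, at t=0 and after 15 min at RT. Final mix 10 nM GPX1, 1 mM GSH, 0.5 mM CHP, 0.5 mM NADPH, 100 nM GR, 0.01% BSA, following 30 min enzyme–compound preincubation.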
# [17] = molecular target: Cytochrome P450 2D6 (Homo sapiens) (UniProt P10635); assay: Cytochrome P450 family 2 subfamily D member 6 (CYP2D6) small molecule antagonists: luciferase biochemical (cell-free) qHTS assay (AID 1645840; active = well fitted curve in the direction sought with a large enough effect in the repeat runs; an effect the other way counts as inactive or inconclusive; also: potency is read from the fitted curve at half-maximal effect; nearly all actives have a fitted effect of over 55% in size)
# Method in brief: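 P450-Glo CYP2D6 system: proluciferin substrate converted by enzyme to luciferin, read by luminescence proportional to activity. Enzyme-substrate mix with compound 10 min at room temperature, then NADPH regeneration 1 h before detection reagent.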
# [18] = molecular target: Cytochrome P450 2C9 (Homo sapiens) (UniProt P11712); assay: Cytochrome P450 family 2 subfamily C member 9 (CYP2C9) small molecule antagonists: luciferase biochemical (cell-free) qHTS assay (AID 1645842; active = well fitted curve in the direction sought with a large enough effect in the repeat runs; an effect the other way counts as inactive or inconclusive; also: series mostly up to about 57 µM; nearly all actives have a fitted effect of over 55% in size)
# Method in brief: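 P450-Glo CYP2C9 system: proluciferin substrate with enzyme in mix containing 0.4% BSA, 10 min at room temperature, then NADPH regeneration solution added and incubated 1 h at 37C. Detection reagent stopped reaction; luminescence read after 20 min as RLU.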
# [19] = molecular target: Phospholipid hydroperoxide glutathione peroxidase GPX4 (Homo sapiens) (UniProt P36969); assay: Primary qHTS Assay for Inhibitors of Recombinant Selenoprotein Glutathione Peroxidase 4 (GPX4) (AID 1845192); conditions: outcome: dose series up to 50 µM unless noted; also: series mostly up to about 50 µM; nearly all actives have a fitted effect of over 65% in size
# Method in brief: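 Steps: GPX4 plus compound, 30 min RT; add GR/GSH/NADPH master mix; start with cumene hydroperoxide; read 340/450 nm fluorescence at 0 and 15 min. Finals were 200 nM GPX4, 1 mM GSH, 0.5 mM CHP, 0.5 mM NADPH, 100 nM GR.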
# [20] = qHTS drug screen for cell cycle checkpoint inhibitors in PARPi-resistant BRCA-mutant ovarian cancer cell lines. (AID 1963452; calls by dose curve); conditions: PEO1/OlaR viability, CellTiter-Glo luminescence, 96 h, stronger effect = lower value
# Method in brief: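 PEO1, PEO4 and PEO1/OlaR ovarian cancer cells, 600 per well, exposed 96 h at 37C to a dilution series. Viability read by CellTiter-Glo luminescence, normalized to DMSO and empty wells; activity summarized as Z-AUC.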
# Sequence of Rap guanine nucleotide exchange factor 4 (Homo sapiens) (Q8WZA2 whole entry, looked up, the tested form may be a part): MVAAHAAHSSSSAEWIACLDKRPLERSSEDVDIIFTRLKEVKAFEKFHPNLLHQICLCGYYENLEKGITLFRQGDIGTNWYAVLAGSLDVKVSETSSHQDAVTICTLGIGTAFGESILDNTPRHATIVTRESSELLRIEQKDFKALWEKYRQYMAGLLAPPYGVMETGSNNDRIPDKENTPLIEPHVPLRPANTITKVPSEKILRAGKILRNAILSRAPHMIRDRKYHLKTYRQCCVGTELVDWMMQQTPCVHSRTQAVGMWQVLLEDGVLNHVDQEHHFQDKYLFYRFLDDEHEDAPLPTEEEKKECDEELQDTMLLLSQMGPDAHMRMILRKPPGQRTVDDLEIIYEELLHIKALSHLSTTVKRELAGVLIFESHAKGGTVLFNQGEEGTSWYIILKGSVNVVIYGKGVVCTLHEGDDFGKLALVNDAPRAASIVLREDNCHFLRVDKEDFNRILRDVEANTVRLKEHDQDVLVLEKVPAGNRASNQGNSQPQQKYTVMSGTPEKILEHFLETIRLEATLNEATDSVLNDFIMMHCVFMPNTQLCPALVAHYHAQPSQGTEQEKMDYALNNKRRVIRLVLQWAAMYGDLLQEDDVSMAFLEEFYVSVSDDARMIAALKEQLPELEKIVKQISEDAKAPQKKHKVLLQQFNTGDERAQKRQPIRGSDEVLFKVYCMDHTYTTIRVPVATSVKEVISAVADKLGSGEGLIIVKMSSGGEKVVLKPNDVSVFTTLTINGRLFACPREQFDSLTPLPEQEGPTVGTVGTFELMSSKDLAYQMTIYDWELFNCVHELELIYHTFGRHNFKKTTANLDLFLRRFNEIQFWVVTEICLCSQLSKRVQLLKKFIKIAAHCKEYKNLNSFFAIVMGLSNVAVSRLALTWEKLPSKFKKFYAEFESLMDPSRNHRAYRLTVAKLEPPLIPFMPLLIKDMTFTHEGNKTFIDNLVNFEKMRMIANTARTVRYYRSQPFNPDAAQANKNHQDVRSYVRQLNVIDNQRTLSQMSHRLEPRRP
# Sequence of Glutathione peroxidase 1 (Homo sapiens) (P07203 whole entry, looked up): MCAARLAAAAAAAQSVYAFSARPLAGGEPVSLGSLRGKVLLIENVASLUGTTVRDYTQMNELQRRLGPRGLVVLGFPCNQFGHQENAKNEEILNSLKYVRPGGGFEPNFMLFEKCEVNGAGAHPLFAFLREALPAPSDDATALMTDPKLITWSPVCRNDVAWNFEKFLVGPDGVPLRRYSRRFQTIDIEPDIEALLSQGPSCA
# Sequence of Cytochrome P450 2C9 (Homo sapiens) (P11712 whole entry, looked up): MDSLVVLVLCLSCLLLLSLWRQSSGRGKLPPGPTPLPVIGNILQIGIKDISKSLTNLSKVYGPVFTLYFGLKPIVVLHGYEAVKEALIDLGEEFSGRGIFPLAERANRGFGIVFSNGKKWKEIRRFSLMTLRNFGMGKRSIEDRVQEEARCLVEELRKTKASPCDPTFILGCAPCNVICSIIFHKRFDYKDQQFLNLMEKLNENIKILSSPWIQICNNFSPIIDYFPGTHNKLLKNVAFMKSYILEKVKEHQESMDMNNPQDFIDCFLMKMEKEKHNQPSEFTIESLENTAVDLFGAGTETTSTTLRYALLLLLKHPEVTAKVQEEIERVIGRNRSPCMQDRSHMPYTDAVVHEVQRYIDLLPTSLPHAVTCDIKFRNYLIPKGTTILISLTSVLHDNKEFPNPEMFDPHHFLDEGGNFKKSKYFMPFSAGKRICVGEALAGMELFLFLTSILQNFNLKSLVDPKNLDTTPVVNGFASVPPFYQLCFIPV
# Sequence of Pyruvate kinase PKM (Homo sapiens) (P14618 whole entry, looked up): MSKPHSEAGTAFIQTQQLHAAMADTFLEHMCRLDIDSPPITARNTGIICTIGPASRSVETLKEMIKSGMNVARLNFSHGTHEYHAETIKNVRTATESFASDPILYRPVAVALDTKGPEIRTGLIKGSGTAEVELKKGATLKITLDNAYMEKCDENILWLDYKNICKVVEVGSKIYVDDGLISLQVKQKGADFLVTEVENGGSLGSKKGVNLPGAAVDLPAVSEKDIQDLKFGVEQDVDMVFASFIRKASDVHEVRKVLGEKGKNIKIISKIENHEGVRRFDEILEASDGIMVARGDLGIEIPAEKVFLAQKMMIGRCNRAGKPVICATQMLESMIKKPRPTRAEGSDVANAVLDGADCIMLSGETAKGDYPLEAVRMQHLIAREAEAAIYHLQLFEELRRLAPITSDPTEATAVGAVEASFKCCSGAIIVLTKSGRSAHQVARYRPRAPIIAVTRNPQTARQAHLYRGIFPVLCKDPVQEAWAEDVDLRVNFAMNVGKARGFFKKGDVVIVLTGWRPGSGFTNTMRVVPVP
# Sequence of Muscarinic acetylcholine receptor M1 (Rattus norvegicus) (P08482 whole entry, looked up): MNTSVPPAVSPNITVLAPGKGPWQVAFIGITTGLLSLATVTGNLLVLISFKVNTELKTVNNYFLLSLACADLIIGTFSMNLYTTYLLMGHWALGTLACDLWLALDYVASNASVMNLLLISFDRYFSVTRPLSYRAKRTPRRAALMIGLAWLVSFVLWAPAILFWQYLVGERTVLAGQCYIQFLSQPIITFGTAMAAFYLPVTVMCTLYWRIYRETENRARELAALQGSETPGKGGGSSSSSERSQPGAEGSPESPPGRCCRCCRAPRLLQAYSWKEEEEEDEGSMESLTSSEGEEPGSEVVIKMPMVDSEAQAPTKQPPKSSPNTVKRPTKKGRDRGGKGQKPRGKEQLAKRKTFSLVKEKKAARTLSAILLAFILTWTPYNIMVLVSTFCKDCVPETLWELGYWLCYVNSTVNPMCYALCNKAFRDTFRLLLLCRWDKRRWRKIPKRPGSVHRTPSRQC
# Sequence of Cytochrome P450 3A4 (Homo sapiens) (P08684 whole entry, looked up): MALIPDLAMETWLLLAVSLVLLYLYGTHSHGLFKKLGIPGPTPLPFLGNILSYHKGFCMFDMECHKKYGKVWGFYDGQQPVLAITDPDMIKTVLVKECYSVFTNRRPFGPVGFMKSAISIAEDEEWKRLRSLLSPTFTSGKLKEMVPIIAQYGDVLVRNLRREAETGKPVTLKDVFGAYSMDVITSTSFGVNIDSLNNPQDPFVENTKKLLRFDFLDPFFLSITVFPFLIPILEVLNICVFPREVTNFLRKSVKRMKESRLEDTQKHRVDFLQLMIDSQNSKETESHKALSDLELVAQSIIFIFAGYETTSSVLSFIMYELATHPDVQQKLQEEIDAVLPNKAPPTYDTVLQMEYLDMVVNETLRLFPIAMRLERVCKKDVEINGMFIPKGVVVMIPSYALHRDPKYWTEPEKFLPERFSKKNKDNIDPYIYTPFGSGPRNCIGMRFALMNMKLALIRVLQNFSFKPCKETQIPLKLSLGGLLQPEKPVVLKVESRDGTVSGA
# Sequence of Rap guanine nucleotide exchange factor 3 (Homo sapiens) (O95398 whole entry, looked up): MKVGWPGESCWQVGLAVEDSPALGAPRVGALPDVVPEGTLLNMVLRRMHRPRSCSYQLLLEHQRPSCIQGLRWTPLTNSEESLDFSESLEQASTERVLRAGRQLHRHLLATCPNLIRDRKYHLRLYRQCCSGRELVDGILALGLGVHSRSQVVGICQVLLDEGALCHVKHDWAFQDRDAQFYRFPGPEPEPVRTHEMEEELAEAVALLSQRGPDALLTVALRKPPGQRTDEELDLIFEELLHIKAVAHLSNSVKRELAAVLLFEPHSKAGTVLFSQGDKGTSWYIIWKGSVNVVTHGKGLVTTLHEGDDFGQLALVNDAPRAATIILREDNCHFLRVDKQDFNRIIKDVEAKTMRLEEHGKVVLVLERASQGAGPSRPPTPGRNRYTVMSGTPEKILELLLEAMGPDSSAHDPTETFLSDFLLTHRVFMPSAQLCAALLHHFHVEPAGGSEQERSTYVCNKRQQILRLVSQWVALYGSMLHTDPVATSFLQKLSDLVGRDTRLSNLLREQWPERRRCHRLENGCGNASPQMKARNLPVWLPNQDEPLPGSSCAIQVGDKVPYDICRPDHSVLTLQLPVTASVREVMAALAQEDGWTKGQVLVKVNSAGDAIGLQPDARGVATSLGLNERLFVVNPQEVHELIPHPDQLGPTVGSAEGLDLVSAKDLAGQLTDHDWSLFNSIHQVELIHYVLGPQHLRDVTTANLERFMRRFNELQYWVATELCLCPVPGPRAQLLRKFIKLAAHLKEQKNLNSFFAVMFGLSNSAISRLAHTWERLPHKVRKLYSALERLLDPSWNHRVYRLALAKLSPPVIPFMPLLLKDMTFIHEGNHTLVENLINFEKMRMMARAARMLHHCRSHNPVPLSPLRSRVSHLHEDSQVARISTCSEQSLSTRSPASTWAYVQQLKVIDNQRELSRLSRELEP
# Sequence of Phospholipid hydroperoxide glutathione peroxidase GPX4 (Homo sapiens) (P36969 whole entry, looked up): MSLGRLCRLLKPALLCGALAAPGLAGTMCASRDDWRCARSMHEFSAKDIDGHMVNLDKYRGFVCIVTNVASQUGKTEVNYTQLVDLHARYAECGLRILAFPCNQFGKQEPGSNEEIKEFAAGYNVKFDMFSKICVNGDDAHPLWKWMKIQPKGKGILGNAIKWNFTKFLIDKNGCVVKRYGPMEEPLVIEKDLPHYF
# Sequence of Cytochrome P450 2D6 (Homo sapiens) (P10635 whole entry, looked up): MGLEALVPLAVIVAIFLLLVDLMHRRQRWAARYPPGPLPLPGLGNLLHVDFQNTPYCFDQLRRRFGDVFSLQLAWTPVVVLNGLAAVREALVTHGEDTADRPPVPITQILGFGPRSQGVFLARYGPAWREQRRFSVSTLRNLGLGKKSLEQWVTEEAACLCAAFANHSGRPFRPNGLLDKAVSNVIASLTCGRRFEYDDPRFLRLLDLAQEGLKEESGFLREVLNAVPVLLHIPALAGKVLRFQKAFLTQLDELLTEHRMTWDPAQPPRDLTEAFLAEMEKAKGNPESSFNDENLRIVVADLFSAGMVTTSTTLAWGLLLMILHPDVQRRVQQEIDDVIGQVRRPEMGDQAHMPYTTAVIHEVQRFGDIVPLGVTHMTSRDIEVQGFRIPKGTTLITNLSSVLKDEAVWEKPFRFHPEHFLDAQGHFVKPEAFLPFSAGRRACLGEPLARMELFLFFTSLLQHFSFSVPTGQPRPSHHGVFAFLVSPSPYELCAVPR
smiles,measurement,setting,value
N[C@]1(C(=O)O)CCc2cc(C(=O)O)ccc21,Potency,[1],inactive
same,Potency,[2],inactive
same,outcome,[3],inactive
CCN(Cc1ccncc1)C(=O)[C@@H](CO)c1ccccc1,outcome,[4],inactive
same,outcome,[5],inactive
same,outcome,[3],inactive
C[C@H](N=C(NC#N)Nc1ccncc1)C(C)(C)C,Potency,[6],inactive
same,Potency,[1],inactive
same,Potency,[2],inactive
same,outcome,[3],inactive
CNCC[C@H](Oc1ccccc1OC)c1ccccc1,Potency,[1],14.1 µM (active)
same,Potency,[2],11.2 µM (active)
same,outcome,[3],inactive
CC1=C(\C=C/C(C)=C/C=C\C(C)=C\C(=O)O)C(C)(C)CCC1,outcome,[4],inactive
same,outcome,[5],inactive
O=C(O)[C@H]1CN(CCCP(=O)(O)O)CCN1,Potency,[7],inactive
same,Potency,[8],inactive
same,Potency,[1],inactive
same,outcome,[3],inactive
N[C@H](CCC(=O)N[C@H](CSN=O)C(=O)NCC(=O)O)C(=O)O,Potency,[7],5.01 µM (active)
same,Potency,[1],inactive
C[C@@](N)(C(=O)O)c1ccc(C(=O)O)cc1,Potency,[1],inactive
same,Potency,[2],inactive
same,outcome,[3],inactive
NC1(C(=O)O)CC(C(=O)O)C1 (configuration not stated),Potency,[8],inactive
NC1(C(=O)O)C[C@H](C(=O)O)[C@H](C(=O)O)C1 (some centres not stated),Potency,[7],6.31 µM (active)
O[C@@H](c1ccccc1)C1CCN(CCc2ccccc2)CC1,Potency,[8],inactive
CCCN=C(N)NCCC[C@H](N)C(=O)O,Potency,[7],3.98 µM (active)
CSc1nc(N)c2ncn([C@H]3O[C@H](COP(=O)(O)OP(=O)(O)OP(=O)(O)O)[C@@H](O)[C@@H]3O)c2n1,Potency,[7],inactive
same,Potency,[8],inactive
O=C(O)c1c2ccccc2cc2ccccc12,Potency,[8],inactive
same,outcome,[4],inactive
same,outcome,[5],inactive
CCCCCCCCCCCCC/C=C\[C@@H](O)[C@H](CO)NC(C)=O,Potency,[7],3.16 µM (active)
CC(C)(C)c1ccc(S(=O)(=O)/C=C\C#N)cc1,Potency,[9],0.794 µM (active)
CC[C@H](C)C(=O)O[C@H]1CCC=C2C=C[C@H](C)[C@H](CC[C@@H]3C[C@H](O)CC(=O)O3)[C@H]21,Potency,[10],inactive
same,outcome,[11],inactive
same,outcome,[12],inactive
COc1ccc2[nH]c(-c3ccccc3)c(CCNC(C)=O)c2c1,Potency,[10],inactive
same,outcome,[11],inactive
same,outcome,[12],inactive
same,Potency,[13],inactive
Cc1ccc(-c2nn(C(C)(C)C)c3ncnc(N)c23)cc1,Potency,[14],7.31 µM (active)
same,Potency,[15],11.6 µM (active)
same,Potency,[16],inactive
CC(C)=CCC/C(C)=C/CC/C(C)=C/CC/C(C)=C/CO,Potency,[8],inactive
same,outcome,[4],inactive
same,outcome,[5],inactive
CC(C)(C)n1nc(-c2ccc(Cl)cc2)c2c(N)ncnc21,Potency,[14],8.2 µM (active)
same,Potency,[15],16.4 µM (active)
same,Potency,[16],inactive
COc1cc(CNC(=O)CCCC/C=C\C(C)C)ccc1O,Potency,[7],2 µM (active) and 1.26 µM (active)
same,Potency,[8],3.98 µM (active)
same,Potency,[10],inactive
same,outcome,[11],inactive
same,outcome,[12],inactive
Cc1nccn1CC1CCC2C(C1=O)c1ccccc1N2C (configuration not stated),Potency,[17],12 µM (active)
same,Potency,[18],inactive
CNC(=O)[C@H]1O[C@@H](n2cnc3c(NCc4cccc(I)c4)nc(Cl)nc32)[C@H](O)[C@@H]1O,Potency,[14],inactive
same,Potency,[15],inactive
same,Potency,[16],inactive
same,Potency,[19],inactive
same,Z-AUC,[20],0.981 (inactive)
same,Z-AUC,[20]; measured here: PEO1 parental Z-AUC,0.685
same,Z-AUC,[20]; measured here: PEO4 Z-AUC,0.71
C[C@@]12C(=O)OC(=O)[C@@]1(C)[C@@H]1CC[C@@H]2O1,Potency,[10],inactive
same,outcome,[11],inactive
same,outcome,[12],inactive
same,Potency,[13],inactive
CCN(CC)CC1CCN(c2ncc3ncnc(Nc4ccc(F)c(Cl)c4)c3n2)CC1,Potency,[14],9.2 µM (active)
same,Potency,[15],16.4 µM (active)
same,Potency,[16],inactive
CCC(C)(C)C(=O)O[C@@H]1C[C@@H](C)C=C2C=C[C@H](C)[C@H](CC[C@@H]3C[C@@H](O)CC(=O)O3)[C@H]21,outcome,[11],inactive
same,outcome,[12],inactive
same,Potency,[13],49.4 µM (active)
CCOC(=O)C1=C(C)NC(C)=C(C(=O)OC)[C@H]1c1cccc([N+](=O)[O-])c1,Potency,[7],1.58 µM (active) and 158 nM (active)
same,outcome,[4],inactive
same,outcome,[5],inactive
same,outcome,[3],inactive
same,Potency,[10],inactive
same,outcome,[11],inactive
CCn1ccnc1C[C@@H]1COc2ccccc2O1,Potency,[8],inactive
same,Potency,[2],inactive
same,Potency,[10],inactive
same,outcome,[11],inactive
same,outcome,[12],inactive
same,Potency,[13],17.5 µM (active)
